Here are results for 39 molecules from PubChem BioAssay (NCI).

Several values for one entry are separate records, joined by “and”; a condition that tells them apart may be missing. Equal values may be shown once. Compounds without any hit were thinned out: in the full panel of roughly 83,000, 20% have a hit.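 Testing used 96-well plates and a 48-hour single-concentration exposure. Example: -40 means 40% of the starting cells died.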 A number with no mark means an inactive call. Activity calls are given as the source filed them. How the source made its calls: active means growth percent below 10; inactive means the rest.

The test system of the experiment is MDA-MB-468 breast. Kind of experiment: NCI-60 one-dose screen, 48 h (100 = growth as untreated, 0 = no growth, -100 = all killed). As to conditions: 10 µM unless noted.
In the case of `N=c1nc(N2CCCCC2)cc(N)n1O`, the growth is 97.1%.

On to `COc1ccc2c(c1)C(=O)c1c-2c(=O)n(CCCN(C)C)c2cc(OC)c(OC)cc12`, for which the growth was 44.5%. For `C#C[C@@]1(O)[C@@H](CO)O[C@@H](n2cc(Br)c3c(N)ncnc32)[C@@H]1O`, the growth is -45.1% (active). As to `CC[N+](CC)=c1sc2c(s1)C(c1ccc(Cl)cc1)Oc1ccc(Cl)cc1-2` (centres undefined), the growth is -4.17% (active). The result for `CCOc1nc(-c2ccccc2)cc2c(O)c(C(=O)N/N=C/c3ccccc3O)[nH]c(=O)c12` reads 88.6%; that for `COc1ccc(/C=C(/C(=O)N2CCN(c3ccccc3)CC2)c2cc(OC)c(OC)c(OC)c2)cc1N`, 11.7%. The result for `CN1CCN(CCC=C2c3ccccc3Sc3ccc(S(=O)(=O)N(C)C)cc32)CC1` reads 21.1%; that for `CSc1nsc(N)n1`, 103%. For `Cn1cc(-c2ncnc3ccc(-c4cnc(Cl)c(NS(C)(=O)=O)c4)cc23)c2ccccc21`, the growth was -1.16% (active). The result for `CCN(CC)CCCOc1ccc2c(c1)O/C(=C\c1cccc(OC)c1)C2=O` reads 79.8%. The result for `COc1ccc(C(O)c2cc3c(N)c(C(=O)Nc4ccccc4)sc3nc2C)cc1` (centres undefined) reads 9.92% (active); that for `CC1Cc2c(N(C)C)ncnc2N(C)c2ccc(Cl)cc21` (centres undefined), 28.7%; that for `CCOC(=O)C1=C(C)N=C2Sc3cc(OC(F)(F)F)ccc3N2[C@H]1c1ccccn1`, 29.1%. Under `C=CC(C)(O)CCC1C(=C)CCC2C(C)(C)CCCC12C` (centres undefined) stands 109%; under `Nc1ncc(-c2ccc3ncnc(N4CCc5cc(F)c(F)cc54)c3c2)cn1`, 4.19% (active); under `CC(=O)c1ccc(Nc2nccc(-c3ccc(Cl)cc3)n2)cc1`, 76.7%.

With `CCCCNCCCN(CCCC)CCCNCCCC`, the growth was 94.2%. The result for `CC1=CC(=O)c2ccccc2C1=O` reads 111%; that for `CC1(C)C=CC[C@]2(C)[C@H]3CC[C@@H]4[C@H]5[C@H](C(=O)/C=C/c6cccnc6)CC[C@]5(CO)CC[C@@]4(C)[C@]3(C)CC[C@@H]12`, -60.7% (active).

For `C#Cc1ccc(-n2c(/C=C/c3cc(OC)cc(OC)c3)nc3ncccc3c2=O)cc1`, the growth was 37.4%. The result for `NC(=O)c1ncn([C@@H]2O[C@H](CO)[C@@H](O)[C@H]2O)n1` reads 83.7%. Consider `O=CN1N=C(c2ccc(Nc3ccnc4cc(Cl)ccc34)cc2)CC1c1ccccc1` (centres undefined), for which the growth was 3.07% (active). The result for `CCSc1nc(Cl)c(C#N)c(-c2ccc(F)cc2)n1` reads 84.2%; that for `O=C1CSC2=NCCN12`, 105% and 100%. Regarding `COc1ccc(-c2nc(SCC(C)C)nc(N/N=C\c3cccc([N+](=O)[O-])c3)c2C#N)cc1`, the growth is 58.1%. The result for `O=C(CNC1CCCCC1)Nc1ccc(-c2nc3ccccc3s2)cc1` reads 35.9%; that for `CC(=O)O[C@H]1[C@@H]2OC(=O)C(CSc3ccccc3)[C@@H]2C[C@H]2O[C@]2(C)CC/C=C(\C)CCC[C@@H]1C` (some centres undefined), -10% (active). Under `Brc1ccc(-c2cc(-c3ccc4c(c3)OCCO4)n[nH]2)s1` stands 7.7% (active); under `COc1ccc(S(=O)(=O)NCCCNc2nccc(-c3c(-c4cccc(N)c4)nc4sccn34)n2)cc1`, 78.7%.

For the molecule `O=c1oc2cc(OS(=O)(=O)C3CC3)ccc2c2c1CCCCCC2`, the growth was 39%. With `Cc1cccc2sc(/N=C(\N)C(Cl)(Cl)Cl)nc12`, the growth is 110%. In the case of `COc1ccccc1C(=O)CSc1nc(Nc2ccc(S(N)(=O)=O)cc2)c2ccccc2n1`, the growth is 99.7%. Turning to `C/C(=C(\c1ccc(OCCN2CCCCCC2)cc1)c1ccc(OC(=O)Cc2ccccc2)cc1)c1ccc(Cl)cc1`, the growth is -4.03% (active). Under `Cc1nnc2c(Cc3ccccc3)nc3ccccc3n12` stands 89.6%; under `CN(C)CCS(=O)(=O)CCN(C)C`, 105%; under `Clc1ccc2oc3c(NCCCN4CCOCC4)c4ccccc4nc3c2c1`, 5.24% (active). Under `C[N+]1(CCc2ccccc2)CCC(CCC2CC[N+](C)(CCc3ccccc3)CC2)CC1` (centres undefined) stands 28.8%; under `NS(=O)(=O)c1ccc(-n2nc(-c3ccc(Br)cc3)ccc2=O)cc1`, 66% [100 µM]. Regarding `C#C[C@@]1(O)[C@@H](CO)O[C@@H](n2cc(Cl)c3c(N)ccnc32)[C@@H]1O`, the growth was 72.3%.
